“And” between values parts separate entries of the source, which are not always exact repeats. Identical values can stand only once. Inconclusive results are not listed. Some structures have more than one record in an assay (separate samples or runs), and their calls can disagree. The source made the active and inactive calls. Calls come from the whole dose curve; as a rule, active = well fitted curve in the direction sought with a large enough effect in the repeat runs; inconclusive = weak or mixed curves; inactive = no such curve, though single readings can be large; an effect the other way counts as inactive or inconclusive.
Experiments:
[1] = A CellTox Green Cytotoxicity Assay to monitor cytotoxicity in HEK293 cells - 40 hour (AID 1224871); note: nearly all actives have a fitted effect of over 45% in size
In short: (§1)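 Seeding of HEK293 cells together with cytotoxicity dye preceded a 5 h incubation at 37 C/5% CO2. Test compounds in DMSO were then added and fluorescence monitored across 40 h.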

[2] = qHTS RealTime-Glo MT Cell Viability Assay in HEK293 cells - 16 hour (AID 1224872); note: top concentration of the series differs between compounds; nearly all actives have a fitted effect of over 50% in size
In short: (§2)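 Homogeneous bioluminescent viability format in HEK293 cells (600 cells/well). Following 5 h at 37 C/5% CO2, 23 nL compound was pintooled; the signal was measured repeatedly during 40 h incubation.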

[3] = qHTS RealTime-Glo MT Cell Viability Assay in HepG2 cells - 8 hour (AID 1224873); note: nearly all actives have a fitted effect of over 55% in size
In short: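 Real-time viability: cells seeded at 600 per well together with NanoLuc and cell-permeant prosubstrate, compounds added after 5 h incubation. Luminescence tracked at 0, 8, 16, 24, 32 and 40 h of exposure.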

[4] = qHTS RealTime-Glo MT Cell Viability Assay in HEK293 cells - 40 hour (AID 1224874); conditions: RealTime-Glo luminescence; max response: stronger effect = lower value; note: nearly all actives have a fitted effect of over 50% in size; note: potency is the fitted concentration of half-maximal effect
In short: (§3)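 Tox21 screen in HEK293 using RealTime-Glo MT chemistry, with cells and reagent co-dispensed. Luminescence proportional to viable cell number was captured at intervals during 40 h compound exposure at 37 C.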

[5] = A CellTox Green Cytotoxicity Assay to monitor cytotoxicity in HEK293 cells - 24 hour (AID 1224875); note: series mostly up to about 77 µM; nearly all actives have a fitted effect of over 45% in size
In short: as §1

[6] = A CellTox Green Cytotoxicity Assay to monitor cytotoxicity in HepG2 cells - 16 hour (AID 1224876); note: nearly all actives have a fitted effect of over 45% in size
In short: (§4)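 Nonlytic assay: viable cells exclude the dye, so fluorescence scales with cell death. HepG2 at 600 cells/well, compounds added after 5 h, signal read across 40 h.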

[7] = qHTS RealTime-Glo MT Cell Viability Assay in HepG2 cells - 32 hour (AID 1224877); note: nearly all actives have a fitted effect of over 55% in size
In short: (§5)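 Cell number in HepG2 cultures estimated from NanoLuc luminescence generated by metabolic reduction of a prosubstrate by living cells. The homogeneous, nonlytic format allowed repeated reads at 0, 8, 16, 24, 32 and 40 h of compound exposure.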

[8] = A CellTox Green Cytotoxicity Assay to monitor cytotoxicity in HepG2 cells - 24 hour (AID 1224878); note: nearly all actives have a fitted effect of over 45% in size
In short: as §4

[9] = A CellTox Green Cytotoxicity Assay to monitor cytotoxicity in HepG2 cells - 40 hour (AID 1224879); note: nearly all actives have a fitted effect of over 40% in size; note: potency is the fitted concentration of half-maximal effect
In short: as §4

[10] = qHTS RealTime-Glo MT Cell Viability Assay in HEK293 cells - 0 hour (AID 1224880)
In short: as §3

[11] = A CellTox Green Cytotoxicity Assay to monitor cytotoxicity in HEK293 cells - 32 hour (AID 1224881); note: nearly all actives have a fitted effect of over 40% in size
In short: as §1

[12] = A CellTox Green Cytotoxicity Assay to monitor cytotoxicity in HepG2 cells - 0 hour (AID 1224882); note: nearly all actives have a fitted effect of over 35% in size
In short: as §4

[13] = A CellTox Green Cytotoxicity Assay to monitor cytotoxicity in HepG2 cells - 32 hour (AID 1224883); note: nearly all actives have a fitted effect of over 50% in size
In short: as §4

[14] = A CellTox Green Cytotoxicity Assay to monitor cytotoxicity in HEK293 cells - 8 hour (AID 1224884); note: nearly all actives have a fitted effect of over 35% in size
In short: as §1

[15] = qHTS RealTime-Glo MT Cell Viability Assay in HEK293 cells - 24 hour (AID 1224886); note: nearly all actives have a fitted effect of over 50% in size; note: potency is the fitted concentration of half-maximal effect
In short: as §2

[16] = qHTS RealTime-Glo MT Cell Viability Assay in HEK293 cells - 8 hour (AID 1224887)
In short: as §3

[17] = A CellTox Green Cytotoxicity Assay to monitor cytotoxicity in HEK293 cells - 16 hour (AID 1224888); note: nearly all actives have a fitted effect of over 35% in size
In short: as §1

[18] = qHTS RealTime-Glo MT Cell Viability Assay in HepG2 cells - 0 hour (AID 1224889); note: nearly all actives have a fitted effect of over 50% in size
In short: as §5

[19] = A CellTox Green Cytotoxicity Assay to monitor cytotoxicity in HepG2 cells - 8 hour (AID 1224890); note: nearly all actives have a fitted effect of over 45% in size
In short: as §4

[20] = qHTS RealTime-Glo MT Cell Viability Assay in HepG2 cells - 16 hour (AID 1224885); note: nearly all actives have a fitted effect of over 50% in size
In short: as §5
% is set by controls: 0 for no effect and ±100 for the full control effect.

O=Cc1ccc2c(c1)OCO2
inactive: Potency [1] | Potency [2] | Potency [3] | max response [4] 0.0881% | Potency [5] | Potency [6] | Potency [7] | Potency [8] | Potency [9] | Potency [10] | Potency [11] | Potency [12] | Potency [13] | Potency [14] | Potency [15] | Potency [16] | Potency [17] | Potency [18] | Potency [19]

COC(=O)C(Br)CBr (stereo not given)
inactive: Potency [1] | Potency [2] | Potency [3] | max response [4] -3.92% | Potency [5] | Potency [6] | Potency [7] | Potency [8] | Potency [9] | Potency [10] | Potency [11] | Potency [12] | Potency [13] | Potency [14] | Potency [20] | Potency [15] | Potency [16] | Potency [17] | Potency [18] | Potency [19]

CCn1cc[n+](C)c1
inactive: Potency [1] | Potency [2] | Potency [3] | max response [4] 0.829% [middle of 11 runs] | Potency [5] | Potency [6] | Potency [7] | Potency [8] | Potency [10] | Potency [11] | Potency [13] | Potency [14] | Potency [20] | Potency [17] | Potency [18]
inactive and 55.5 µM (active): Potency [9]
active: Potency [4] 1560 nM
inactive and 1.75 µM (active): Potency [15]

ClCc1ccccc1
inactive: Potency [1] | Potency [2] | Potency [3] | max response [4] 2.64% | Potency [5] | Potency [6] | Potency [7] | Potency [8] | Potency [9] | Potency [10] | Potency [11] | Potency [12] | Potency [13] | Potency [14] | Potency [20] | Potency [15] | Potency [16] | Potency [17] | Potency [18] | Potency [19]

CCCCC(CC)COP(=O)(Oc1ccccc1)Oc1ccccc1 (stereo not given)
inactive: Potency [1] | Potency [2] | Potency [3] | max response [4] -24.3% | Potency [5] | Potency [6] | Potency [7] | Potency [8] | Potency [9] | Potency [10] | Potency [11] | Potency [12] | Potency [13] | Potency [14] | Potency [20] | Potency [16] | Potency [17] | Potency [18] | Potency [19]

CCN(C)N=O
inactive: Potency [1] | Potency [2] | Potency [3] | max response [4] 2.13% | Potency [5] | Potency [6] | Potency [7] | Potency [8] | Potency [9] | Potency [10] | Potency [11] | Potency [12] | Potency [13] | Potency [14] | Potency [20] | Potency [15] | Potency [16] | Potency [17] | Potency [18] | Potency [19]

CCOP(=S)(Oc1ccc([N+](=O)[O-])cc1)c1ccccc1 (stereo not given)
inactive: Potency [1] | Potency [2] | Potency [3] | max response [4] 9.18% | Potency [5] | Potency [6] | Potency [7] | Potency [8] | Potency [9] | Potency [10] | Potency [11] | Potency [12] | Potency [13] | Potency [14] | Potency [20] | Potency [15] | Potency [17] | Potency [18] | Potency [19]

From PubChem BioAssay (Tox21)
